# Laboratory results taken from the OligoGym collection.
# Target: LRRC15
# Test: pooled miR-30 sensor sort-seq; sequence = guide strand
# Conditions: shRNA
# Also: reference of the scale not given here.
row,Sequence,sensor-assay potency score (higher = more potent)
1,TTGAGGTTGCTGCACTGGGAGA,-1.66
2,TAACCTAGGCTGGTTGAGCAGG,-0.94
3,TAGTCAGATCAGTGTAGTCTTC,-1.03
4,TTGCTGAAGACATTGTCGGGTA,0.015
5,TCTTGCAGCAGCAACAGCCGAC,-0.387
6,TTGTTGGACAGGTAGAGTCTCT,-0.632
7,TTCTTGCAGCAGCAACAGCCGA,-1.7
8,TTGAGCAGGAGCCAGTTGCGGA,-0.932
9,TTGAGTTCAGTGATGTGCGTGT,0.975
10,TTGGACAGGTAGAGTCTCTGGA,0.0615
11,TTCTTCTCAATCCTCAGGGCGA,-1.09

# Target: LRRC19
# Test: as above
# Conditions: shRNA
row,Sequence,sensor-assay potency score (higher = more potent)
1,TTGATTATGAGGACTCAGCAAA,-0.795
2,TTACTGTATTTGAACCTGCTTG,-0.499
3,TATGTCTGTAGAACTCTTGTGT,0.236
4,TTCTGCTTCATGCTCTTCCAGG,-0.767
5,TATGTAACTGTCAACTACCGAG,-0.747
6,TTCATGAATAATTTAGACCTTT,-0.134
7,TTATGTAAGATAGTAACCTTGT,0.182
8,TAAACTGTAGTGATCCTGCATT,-0.636
9,TTTGATATTGTAGCTCTGCAGG,-1.09
10,TATAGTAACATCTTTCTTGATA,-0.839
11,TAACTGTCAACTACCGAGGAGT,-0.999
